PubChem BioAssay (NCI)
Several values for one entry are separate records, joined by “and”; a condition that tells them apart may be missing. Identical values can stand only once. About 83,000 compounds went through this panel and 20% of them were active in at least one assay; those are over-represented in the sample as a whole.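 Cell lines were cultured in 96-well plates, exposed to a single compound concentration, and assessed for percent growth 48 hours later.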 Unmarked numbers belong to inactive results. Activity calls are given as the source filed them. How the source made its calls: active means growth percent below 10; inactive means the rest.

System: HL-60(TB) leukemia
Test: NCI-60 one-dose screen, 48 h (100 = growth as untreated, 0 = no growth, -100 = all killed)
Details: 10 µM unless noted

Question: With O=C1c2cccnc2-c2nccc3c2c1nc1cc(Br)ccc13 as the compound, how does the growth read?
Answer: -68.1% (active) and -56.3% (active)

Question: How did the growth turn out when COc1ccc2c(c1)[n+]([O-])c(C#N)c(NC(=O)c1ccco1)[n+]2[O-] was run?
Answer: 108%

Question: With CC(=O)Nc1c(I)c(NC(C)=O)c(I)c(C(=O)O)c1I as the compound, how does the growth read?
Answer: 92.4% and 95.8%

Question: CC(C)c1ccc2c(c1)CCC1C2CCCC1(C)NCc1ccccc1 (stereo unspecified) was tested. Which growth did it give?
Answer: 22.9%

Question: O=C1NC(=C(Cl)Cl)/C(=N/S(=O)(=O)N2CCC(C3(C(F)(F)F)N=N3)CC2)N1 was tested. Which growth did it give?
Answer: 77%

Question: Nc1n[nH]c(-c2cc(Cl)ccc2O)c1-c1ccccc1 was tested. Which growth did it give?
Answer: 69.8%

Question: Which growth does the source give for O=C1Nc2ccc(C(=O)O)c(O)c2C1=O here?
Answer: 99.8%

Question: CC(C)(C)c1nn(-c2ccccc2)c2c1C(=O)CSC(c1ccccc1Cl)N2 (stereo unspecified) was tested. Which growth did it give?
Answer: -2.32% (active)

Question: With C=CCn1cc(-c2nc3ccccc3s2)c2cc(-c3ccc4c5c(cccc35)C(=O)N(N)C4=O)ccc21 as the compound, how does the growth read?
Answer: 103%

Question: With CCCCOc1ccc(Nc2cc(Cl)ccc2C(=O)O)cn1 as the compound, how does the growth read?
Answer: 87.2% and 103%

Question: With O=C1c2cccnc2C(=O)c2c1c(C(=O)NCCCN1CCCCC1)c1ccccn21 as the compound, how does the growth read?
Answer: -29% (active)

Question: CC(=O)[C@@H]1CC[C@]2(C(N)=O)CC[C@]3(C)[C@H](CC[C@@H]4[C@@]5(C)CCC(=O)C(C)(C)[C@@H]5CC[C@]43C)[C@@H]12 was tested. Which growth did it give?
Answer: 89.7%

Question: C/C(=N/NC(N)=S)c1ccc(C)cc1 was tested. Which growth did it give?
Answer: 92%

Question: Which growth does the source give for CC(C)CCC[C@@H](C)[C@H]1CC[C@H]2[C@@H]3CC=C4C[C@@H](C(C(=O)O)C(=O)O)CC[C@]4(C)[C@H]3CC[C@]12C here?
Answer: -44.4% (active)

Question: Which growth does the source give for COc1cc(C2CC(c3cc(OC)c(OCCCOc4ccc(-n5c(/C=C/c6ccccc6)nc6ccccc6c5=O)cc4)c(OC)c3)=NO2)cc(OC)c1OC (stereo unspecified) here?
Answer: 119%

Question: For COc1ccc(-c2nocc2-c2cccs2)cc1, which growth is on record?
Answer: 115%

Question: Brc1c(-c2ccncc2)nc2n1CCS2 was tested. Which growth did it give?
Answer: 44.4%

Question: Which growth does the source give for COc1cc(-c2c3c(c(Br)n2Cc2ccccc2)-c2nc(N)sc2CC3)cc(OC)c1OC here?
Answer: 68.4%

Question: For C=CCOc1c(Br)cc(Br)cc1Br, which growth is on record?
Answer: 76.2%

Question: With Cc1nc2nc(C(F)(F)F)[nH]c2nc1C as the compound, how does the growth read?
Answer: 98.8%

Question: N=C1C(c2nc(-c3ccc(Br)cc3)cs2)=C(O)CN1Cc1cccnc1 was tested. Which growth did it give?
Answer: 72.4%

Question: With Cc1cc(N=Nc2ccc(-c3ccc(N=Nc4ccc(O)c(C(=O)O)c4)cc3)cc2)c(N)c(N=Nc2ccc(C(=O)O)cc2)c1N as the compound, how does the growth read?
Answer: 81%

Question: For O=C(Nc1ccc(I)cc1F)c1cc(Br)ccc1O, which growth is on record?
Answer: -31.3% (active)

Question: How did the growth turn out when C=CCn1c(SCC(=O)NCc2cc(C)c(O)c(C)c2)nc2ccc(Cl)cc2c1=O was run?
Answer: 94.4%

Question: CC(=O)Nc1ncc(S(=O)(=O)c2ccc([N+](=O)[O-])cc2)s1 was tested. Which growth did it give?
Answer: 113%

Question: With C/C(O)=C(/C=N\C(=S)Nc1ccc(S(=O)(=O)Nc2nccs2)cc1)C(=O)Nc1ccccc1C as the compound, how does the growth read?
Answer: 105%

Question: For CC(=O)N1N=C(c2ccc(Nc3nc(Nc4ccc(Cl)cc4)nc(Nc4ccc(Cl)cc4)n3)cc2)CC1c1ccco1 (stereo unspecified), which growth is on record?
Answer: 93.6%

Question: COc1cc(-c2cc(=O)oc3cc(O)ccc23)cc(OC)c1OC was tested. Which growth did it give?
Answer: 86.3%

Question: With COc1ccc(-c2nn(-c3ccc(Cl)cc3)cc2-c2nc3ccccc3[nH]2)cc1 as the compound, how does the growth read?
Answer: 114%

Question: How did the growth turn out when COc1ccc2c(c1)C1=NN(C(=O)CO)[C@H](c3ccc(OC(F)(F)F)cc3)[C@@H]1CC2 was run?
Answer: 104%

Question: How did the growth turn out when C[n+]1c2ccccc2c(NC2CCNCC2)c2[nH]c3ccccc3c21 was run?
Answer: 61.4%

Question: How did the growth turn out when O=C(OCc1ccc2c(Br)cc(Br)c(O)c2n1)c1cc2ccccc2[nH]1 was run?
Answer: -46.1% (active)

Question: How did the growth turn out when c1ccc2c(N3CCCCC3)ncnc2c1 was run?
Answer: 51.5%

Question: For Clc1ccc(Sc2cnc(-c3ccccc3)o2)cc1, which growth is on record?
Answer: 99.5%

Question: How did the growth turn out when COc1cc(/C=C2/C=C(c3ccccc3)N(CCc3ccc(S(N)(=O)=O)cc3)C2=O)cc(OC)c1OC was run?
Answer: 86.7%

Question: Cc1ccc(C(=O)Nc2ccc(Cl)cc2C(=O)NCc2ccccc2)cc1 was tested. Which growth did it give?
Answer: 51.9%

Question: Which growth does the source give for O=C(NCc1ccccc1)Nc1ccccc1CNc1nc(Nc2ccc(OCCN3CCCC3)cc2)ncc1Cl here?
Answer: 62.4%

Question: For CNC(=O)NCC1OC(n2cnc3c(NC(=O)Nc4ccccc4)ncnc32)C(O[Si](C)(C)C(C)(C)C)C1O[Si](C)(C)C(C)(C)C (stereo unspecified), which growth is on record?
Answer: 23.5%

Question: How did the growth turn out when CCCCNC(=O)Oc1ccc(/C(=C(/CC)Cc2ccccc2)c2ccc(OCCN3CCCCCC3)cc2)cc1 was run?
Answer: -12.8% (active)

Question: For CC(=O)Nc1ccc(S(=O)(=O)N2C(=O)CCC2C(=O)Nc2ccccc2)cc1 (stereo unspecified), which growth is on record?
Answer: 25.1%

Question: CCSc1nc(Cl)c(C#N)c(-c2ccc(F)cc2)n1 was tested. Which growth did it give?
Answer: 81.3%

Question: Which growth does the source give for CCCCCCCCCC(=O)Oc1ccc(/C(=C(/C)c2ccccc2)c2ccc(OCCN3CCCC3)cc2)cc1 here?
Answer: -30.4% (active)

Question: Which growth does the source give for Clc1ccc2c(c1)c(-c1ccccc1)nc1nncn12 here?
Answer: 112%

Question: For CSc1nc(NCCO)c(C#N)c(-c2cccc(N)c2)n1, which growth is on record?
Answer: 96.1%

Question: CS(=O)(=O)OCC1NC(=O)C(COS(C)(=O)=O)NC1=O (stereo unspecified) was tested. Which growth did it give?
Answer: 98% and 106%

Question: With O=C(O)CC1Sc2ccccc2NC1=O (stereo unspecified) as the compound, how does the growth read?
Answer: 115%

Question: CCCCCCCCCCCCCCCCSC(=NCC)NCC was tested. Which growth did it give?
Answer: -59.1% (active)

Question: COc1ccc(-c2c(-c3nc4ccc(N5CCOCC5)cc4[nH]3)[nH]c(C)c2C(C)=O)cc1 was tested. Which growth did it give?
Answer: 4.22% (active)

Question: Which growth does the source give for COC(=O)[C@]12CC[C@@H](C)[C@H](C)[C@@H]1C1=CC[C@@H]3[C@@]4(C)CC(=O)[C@H](O)[C@@](C)(CO)[C@@H]4C(=O)C[C@@]3(C)[C@]1(C)CC2 here?
Answer: -33.3% (active)

Question: With CC1=NN(c2nc(SCC(=O)Nc3nc4ccc(C)cc4s3)nc(-c3ccccc3)c2C#N)C(=O)C1 as the compound, how does the growth read?
Answer: 111%

Question: With CN(C)c1ccc(/C=C/C=N/NC(=O)c2cc(O)c(O)c(O)c2)cc1 as the compound, how does the growth read?
Answer: 84.2%

Question: How did the growth turn out when OCCCCCCNc1ncnc2cc(Cl)ccc12 was run?
Answer: 88.9%

Question: How did the growth turn out when Cc1ncsc1CCO was run?
Answer: 99.9% and 89.9%

Question: How did the growth turn out when O=C(CSc1nc2sc3c(c2c(=O)n1-c1ccccc1)CCCCC3)N/N=C/c1ccc(F)cc1 was run?
Answer: 110%

Question: CCOC(=O)C1=C(C)NC(C)=C(C(=O)OCC)C1 was tested. Which growth did it give?
Answer: 110% and 102%

Question: For COc1ccc(C(=O)C2C(c3ccc(OC)cc3)CN(C)C23C(=O)Nc2ccccc23)cc1 (stereo unspecified), which growth is on record?
Answer: 99.1%

Question: With Oc1ccc(CN2CCC(N3CCCCC3)CC2)c2cccnc12 as the compound, how does the growth read?
Answer: 28.2%

Question: CCc1nc2c(=O)[nH]cnc2o1 was tested. Which growth did it give?
Answer: 106%

Question: For CC[C@]12C=CCN3CC[C@@]4(c5ccc(OC)cc5N(C)[C@H]4[C@@](O)(C(=O)OC)[C@@H]1OC(=O)CCC(=O)N[C@H](Cc1c[nH]c4ccccc14)C(=O)OC)[C@@H]32, which growth is on record?
Answer: -25% [100 µM] (active)

Question: How did the growth turn out when COc1ccc(C(c2cc(OC)c(OC)c(OC)c2)N2CCN(c3ccccc3)CC2)cc1 (stereo unspecified) was run?
Answer: 67.1%

Question: With COc1ccc(/C=C2\CCCC3=C2N=C2SC(C)=CN2C3c2ccc(OC)cc2)cc1 (stereo unspecified) as the compound, how does the growth read?
Answer: 76.2%

Question: Which growth does the source give for c1ccc2c(CC3=NCCN3)cccc2c1 here?
Answer: 107% and 103%

Question: Which growth does the source give for OCc1cccc(-c2ccc3ncc(-c4nc(NC5CC5)ncc4F)n3c2)c1 here?
Answer: -62% (active)

Question: O=C(O)c1ccccc1C(=O)OC1CCCC2CCCC21 (stereo unspecified) was tested. Which growth did it give?
Answer: 104%

Question: Which growth does the source give for C#C[C@@]1(O)[C@@H](CO)O[C@@H](n2cc(F)c3c(N)ncnc32)[C@@H]1O here?
Answer: -22.8% (active)

Question: COc1ccc(/C=C(\C#N)c2ccc([N+](=O)[O-])cc2)c2ccccc12 was tested. Which growth did it give?
Answer: 85.4%

Question: How did the growth turn out when COC(=O)[C@]12CCC(C)(C)C[C@H]1C1=CC[C@@H]3[C@@]4(C)C/C(=C/c5cccnc5)C(=O)C(C)(C)[C@@H]4CC[C@@]3(C)[C@]1(C)CC2 was run?
Answer: -13.5% [100 µM] (active)

Question: For Cc1c(C(=O)N[C@@H](Cc2ccccc2)C(=O)C(=O)NCCc2ccccc2)[nH]c2ccccc2c1=O, which growth is on record?
Answer: 98%

Question: With COc1cc(CSc2nc3ccc(Cl)cc3c(=O)n2Cc2ccccc2)cc(OC)c1OC as the compound, how does the growth read?
Answer: 14.7%

Question: For CCOC(=O)c1c(C)oc2ncnc(N3CCN(C(=S)Nc4ccccc4)CC3)c12, which growth is on record?
Answer: 94.7%

Question: Which growth does the source give for CCOP(=O)(OCC)c1nc(-c2ccccc2)oc1NCc1cccnc1 here?
Answer: 102%

Question: With CCN(CC)CCCNc1ccc(Nc2ccc(OC)cc2)cc1 as the compound, how does the growth read?
Answer: -48.7% (active)

Question: How did the growth turn out when O=S(=O)(Nc1ccccc1)C1CCCCC1 was run?
Answer: 97.2% and 106%

Question: Which growth does the source give for O=[N+]([O-])c1ccc2[nH]cc(-c3c4ccccc4cc4[nH]c5ccc([N+](=O)[O-])cc5c34)c2c1 here?
Answer: 11.7%

Question: How did the growth turn out when COC(=O)c1nc(-c2ccc(C)cc2)oc1S(=O)(=O)c1cccc(OC)c1 was run?
Answer: 44.7%

Question: With CC(C)(C)c1ccc(OP(=S)(N/N=C/c2ccccc2O)Oc2ccc(C(C)(C)C)cc2)cc1 as the compound, how does the growth read?
Answer: 77.8%

Question: CC(C)(C)c1cc(NC(=O)Nc2ccc(-c3cn4c(n3)sc3cc(OCCN5CCOCC5)ccc34)cc2)no1 was tested. Which growth did it give?
Answer: 18.7% and 41%

Question: With CC(=O)Nc1cccc2c1CCCC2 as the compound, how does the growth read?
Answer: 89.5% and 105%

Question: With COC(=O)[C@H](CC(C)C)NC(=O)NC(=O)NC(=O)CI as the compound, how does the growth read?
Answer: 50.7%

Question: For Cc1cccc2c1NC(=O)C2(c1ccc(O)cc1)c1ccc(O)cc1, which growth is on record?
Answer: 83%

Question: With Cn1cc(-c2ccc3nc(-c4ccc(CC(=O)ONc5cc(C(C)(C)C)on5)cc4)cnc3c2)cn1 as the compound, how does the growth read?
Answer: 29%
